In PubChem BioAssay (NCI):
This is part of a sample that, as a whole, favours compounds with a hit. Of some 79,000 tested, about 15% had one in any assay. Calls of active or inactive are those of the source. No stated cut-off is given here; in the data, active means growth inhibition above about 70%; inactive means the rest.

Legend:
[1] = NCI Yeast Anticancer Drug Screen. Data for the rad52 strain (AID 147);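 further: 0% = growth of vehicle-treated control cultures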; settings: S. cerevisiae rad52 mutant growth inhibition, active compounds read high
Outline: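 Growth of repair-deficient yeast cells was compared between compound-treated and vehicle-treated cultures to give percent inhibition.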

[2] = NCI Yeast Anticancer Drug Screen. Data for the wt1 strain (AID 149);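 further: 0% = growth of vehicle-treated wt1 cultures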; settings: S. cerevisiae wt1 strain (SPY 50644) growth inhibition, active compounds read high
Outline: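 Vehicle-normalised growth inhibition; strain wt1; compound exposure.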

[3] = NCI Yeast Anticancer Drug Screen. Data for the rad50EPP+ strain (AID 151);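 further: 0% = growth of vehicle-treated control cultures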; settings: S. cerevisiae rad50 mutant strain, active compounds read high
Outline: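 Measured: growth inhibition of rad50EPP+ yeast. Reference: vehicle-treated controls. Screen uses strains with defined genetic alterations in DNA damage repair or cell cycle control.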

[4] = NCI Yeast Anticancer Drug Screen. Data for the mgt1 strain (AID 153); settings: S. cerevisiae mgt1 mutant growth inhibition, active compounds read high
Outline: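 Compounds were applied to mgt1 mutant yeast, and growth was then compared against vehicle-treated control cultures to give percent inhibition.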

[5] = NCI Yeast Anticancer Drug Screen. Data for the rad50 strain (AID 155);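 further: 0% = growth of vehicle-only cultures of the same strain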; settings: S. cerevisiae rad50 strain growth inhibition, active compounds read high
Outline: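 A DNA repair-deficient yeast mutant serves as the test organism; compound-induced growth inhibition is calculated against vehicle-treated cells.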

[6] = NCI Yeast Anticancer Drug Screen. Data for the mec2-1 strain (AID 157); settings: S. cerevisiae mec2-1 strain, active compounds read high
Outline: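 Compounds were applied to mec2-1 yeast cells. Their growth was then compared with that of vehicle-treated cultures to give growth inhibition.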

[7] = NCI Yeast Anticancer Drug Screen. Data for the rad14 strain (AID 159);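 further: 0% = growth of vehicle-treated control cultures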; settings: S. cerevisiae rad14 strain growth inhibition, active compounds read high
Outline: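 Vehicle-treated cultures served as the baseline for growth inhibition of a DNA repair-mutant yeast strain exposed to each compound.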

[8] = NCI Yeast Anticancer Drug Screen. Data for the sgs1 mgt1 strain (AID 161);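 further: 0% = growth of cultures given vehicle only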; settings: S. cerevisiae sgs1 mgt1 strain, active compounds read high
Outline: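 Compounds are added to genetically altered yeast, and growth is compared with cultures given vehicle alone to give percent inhibition.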

[9] = NCI Yeast Anticancer Drug Screen. Data for the CLN2oe strain (AID 163);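 further: 0% = growth of vehicle-only control cultures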; settings: S. cerevisiae CLN2oe strain, active compounds read high
Outline: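 Cells of an engineered yeast line with disturbed cell-cycle regulation are treated with compound. Inhibition of growth is then calculated relative to the vehicle-treated reference.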

[10] = NCI Yeast Anticancer Drug Screen. Data for the cln2 rad14 strain (AID 165);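 further: 0% = growth equal to vehicle treated cultures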; settings: S. cerevisiae cln2 rad14 strain, active compounds read high
Outline: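 Strain: cln2 rad14 yeast, altered in cell cycle control and DNA damage repair. Read-out: growth inhibition vs vehicle.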

[11] = NCI Yeast Anticancer Drug Screen. Data for the bub3 strain (AID 167); settings: S. cerevisiae bub3 mutant strain, active compounds read high
Outline: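 Inhibition values come from growth of compound-treated mutant yeast normalised to vehicle-treated controls.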

[12] = NCI Yeast Anticancer Drug Screen. Data for the wt2 strain (AID 169);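 further: 0% = growth of vehicle-treated yeast cultures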; settings: S. cerevisiae wt2 strain growth inhibition, active compounds read high
Outline: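 Growth of compound-treated yeast is measured and expressed as inhibition relative to vehicle-only controls.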

[13] = NCI Yeast Anticancer Drug Screen. Data for the mlh1 strain (AID 171);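 further: 0% = growth of vehicle-treated control cultures of the same strain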; settings: S. cerevisiae mlh1 strain growth inhibition, active compounds read high
Outline: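 Test agents were incubated with yeast bearing a defined DNA damage repair or cell cycle control alteration; values are growth inhibition normalised to vehicle-treated cultures.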

[14] = NCI Yeast Anticancer Drug Screen. Data for the sgs1 strain (AID 173);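 further: 0% = growth of vehicle-only control cultures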; settings: S. cerevisiae sgs1 mutant, active compounds read high
Outline: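 Strain with an altered DNA repair or cell cycle pathway exposed to compound. Growth then measured. Value = inhibition versus vehicle control.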

[15] = NCI Yeast Anticancer Drug Screen. Data for the mlh1 rad18 strain (AID 175); settings: S. cerevisiae mlh1 rad18 strain growth inhibition, active compounds read high
Outline: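 A repair-deficient yeast strain is exposed to test compound, and growth is scored relative to vehicle-treated controls.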

[16] = NCI Yeast Anticancer Drug Screen. Data for the rad18 strain (AID 177); settings: S. cerevisiae rad18 mutant growth inhibition, active compounds read high
Outline: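 DNA-repair-defective yeast; compound treatment; growth inhibition scored against vehicle.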

[17] = at 5.0 µM (retest, dose inferred, filed as 0.5)
[18] = at 50.0 µM (retest, dose inferred, filed as 5.0)

Measured: growth inhibition

CCC1(OC(=O)CN2CCN(CCO)CC2)C(=O)OCc2c1cc1n(c2=O)Cc2cc3ccccc3nc2-1 (stereo not drawn)
inactive: [1]; at 1.2 µM 35% | [1]; at 3.7 µM 49% | [2]; at 1.2 µM 9% | [2]; at 3.7 µM 15% | [2]; at 11.0 µM 24% | [2]; at 33.0 µM 13% | [2]; at 100.0 µM 7% | [3]; at 1.2 µM 16% | [3]; at 3.7 µM 17% | [3]; at 11.0 µM 42% | [3]; at 33.0 µM 60% | [4]; at 1.2 µM -18% | [4]; at 3.7 µM -20% | [4]; at 11.0 µM -19% | [4]; at 33.0 µM -23% | [4]; at 100.0 µM -45% | [5]; at 1.2 µM 18% | [5]; at 3.7 µM 57% | [5]; [17] 4% | [5]; at 50.0 µM 17.9% | [6]; at 1.2 µM -23% | [6]; at 3.7 µM -19% | [6]; [17] 4% | [6]; at 11.0 µM -12% | [6]; at 33.0 µM -21% | [6]; [18] -2% | [6]; at 50.0 µM 20.1% | [6]; at 100.0 µM 29% | [7]; at 1.2 µM -13% | [7]; at 3.7 µM -4% | [7]; at 11.0 µM -25% | [7]; at 33.0 µM -14% | [7]; at 100.0 µM -20% | [8]; [17] -8% | [8]; [18] -10% | [8]; at 50.0 µM 3.05% | [9]; at 1.2 µM 3% | [9]; at 3.7 µM 5% | [9]; at 11.0 µM 2% | [9]; at 33.0 µM -23% | [9]; at 100.0 µM -3% | [10]; [17] 20% | [10]; [18] 17% | [10]; at 50.0 µM 8.9% | [11]; at 1.2 µM -4% | [11]; at 3.7 µM 1% | [11]; [17] 0% | [11]; at 11.0 µM -10% | [11]; at 33.0 µM -14% | [11]; [18] 3% | [11]; at 50.0 µM -21.4% | [11]; at 100.0 µM -30% | [12]; at 1.2 µM 11% | [12]; at 3.7 µM 9% | [12]; at 11.0 µM 14% | [12]; at 33.0 µM 5% | [12]; at 100.0 µM -4% | [13]; at 1.2 µM 1% | [13]; at 3.7 µM -5% | [13]; at 11.0 µM -12% | [13]; at 33.0 µM -20% | [13]; at 100.0 µM -13% | [14]; at 1.2 µM 30% | [14]; at 3.7 µM 21% | [14]; at 11.0 µM 26% | [14]; at 33.0 µM 21% | [14]; at 100.0 µM 24% | [15]; [17] -8% | [15]; [18] -1% | [16]; at 1.2 µM 9% | [16]; at 3.7 µM 19% | [16]; at 11.0 µM 6% | [16]; at 33.0 µM 6% | [16]; at 100.0 µM 1%
active: [1]; at 11.0 µM 70% | [1]; at 33.0 µM 89% | [1]; at 100.0 µM 93% | [3]; at 100.0 µM 82% | [5]; at 11.0 µM 74% | [5]; at 33.0 µM 88% | [5]; [18] 83% | [5]; at 100.0 µM 92% | [15]; at 50.0 µM 78.3%
